# Experimental data from PMC7862700, “An all-to-all approach to the identification of sequence-specific readers for epigenetic DNA modifications on cytosine”.
# Tests used:
# Test in all cases: DAPPL (digital affinity profiling via proximity ligation, sequencing); 10 mM Tris-HCl pH 7.5, 50 mM NaCl, 1 mM DTT, 4% glycerol, room temperature, 30 min; GST-TFs on glutathione beads, 16-mer random dsDNA library, 0.1% formaldehyde crosslink after washing; high values mean tight binding
# [1] = biological target: T1, FLI1 (Homo sapiens, UniProt Q01543 1-452); settings: protein: recombinant; tags: N-terminal GST; dsDNA, one strand shown
# T1 sequence: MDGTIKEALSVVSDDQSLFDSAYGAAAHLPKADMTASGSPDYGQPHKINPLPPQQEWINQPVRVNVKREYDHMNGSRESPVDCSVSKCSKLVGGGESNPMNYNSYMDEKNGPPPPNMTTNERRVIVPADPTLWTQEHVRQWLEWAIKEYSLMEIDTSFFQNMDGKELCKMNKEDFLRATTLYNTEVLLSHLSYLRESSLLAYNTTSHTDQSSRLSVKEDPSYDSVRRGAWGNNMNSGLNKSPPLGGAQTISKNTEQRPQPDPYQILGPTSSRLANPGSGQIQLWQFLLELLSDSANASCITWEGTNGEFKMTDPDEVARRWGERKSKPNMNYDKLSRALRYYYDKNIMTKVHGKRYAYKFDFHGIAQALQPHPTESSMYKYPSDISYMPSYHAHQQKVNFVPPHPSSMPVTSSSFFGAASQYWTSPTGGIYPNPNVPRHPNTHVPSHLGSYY
# Outline: (§1)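 Human transcription factors were made in yeast as GST fusions, captured on glutathione beads and barcoded with DNA. With a tag-only sample included, the pool was incubated with 200 nmole of a random double-stranded 16-mer DNA library in Tris/NaCl/DTT/glycerol buffer at room temperature for 30 min, then crosslinked with 0.1% formaldehyde after washing, ligated by proximity, amplified and sequenced. For binding signal, each hexamer's read frequency for a factor is divided by its frequency for the tag-only sample.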
# [2] = biological target: T2, ELK1 (Homo sapiens, UniProt P19419 1-428); settings: protein: recombinant; tags: N-terminal GST; dsDNA, one strand shown
# T2 sequence: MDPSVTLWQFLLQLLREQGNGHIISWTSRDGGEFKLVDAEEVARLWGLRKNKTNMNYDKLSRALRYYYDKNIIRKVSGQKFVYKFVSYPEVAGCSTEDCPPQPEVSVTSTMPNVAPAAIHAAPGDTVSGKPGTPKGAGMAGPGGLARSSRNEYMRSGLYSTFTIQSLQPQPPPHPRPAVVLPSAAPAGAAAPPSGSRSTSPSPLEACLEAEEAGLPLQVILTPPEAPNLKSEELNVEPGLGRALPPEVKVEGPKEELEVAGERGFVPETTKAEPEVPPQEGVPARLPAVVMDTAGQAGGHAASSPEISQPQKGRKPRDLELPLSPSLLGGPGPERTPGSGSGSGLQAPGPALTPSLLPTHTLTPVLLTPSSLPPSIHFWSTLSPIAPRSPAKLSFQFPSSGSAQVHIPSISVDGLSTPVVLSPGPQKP
# Outline: as §1
# [3] = biological target: T3, GABPA (Homo sapiens, UniProt Q06546 1-454); settings: protein: recombinant; tags: N-terminal GST; dsDNA, one strand shown
# T3 sequence: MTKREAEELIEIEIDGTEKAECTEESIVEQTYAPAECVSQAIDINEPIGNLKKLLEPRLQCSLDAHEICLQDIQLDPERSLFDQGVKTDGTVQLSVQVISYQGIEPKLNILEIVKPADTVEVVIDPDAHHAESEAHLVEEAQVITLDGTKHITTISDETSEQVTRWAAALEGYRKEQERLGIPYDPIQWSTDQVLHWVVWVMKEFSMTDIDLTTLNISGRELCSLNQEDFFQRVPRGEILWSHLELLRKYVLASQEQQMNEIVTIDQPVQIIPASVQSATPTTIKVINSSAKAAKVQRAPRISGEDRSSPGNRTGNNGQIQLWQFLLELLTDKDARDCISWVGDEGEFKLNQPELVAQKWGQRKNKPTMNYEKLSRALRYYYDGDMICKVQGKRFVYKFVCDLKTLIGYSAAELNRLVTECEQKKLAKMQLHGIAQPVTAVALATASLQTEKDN
# Outline: as §1
# [4] = biological target: T4, ERG (Homo sapiens, UniProt P11308 1-479); settings: protein: recombinant; tags: N-terminal GST; dsDNA, one strand shown
# T4 sequence: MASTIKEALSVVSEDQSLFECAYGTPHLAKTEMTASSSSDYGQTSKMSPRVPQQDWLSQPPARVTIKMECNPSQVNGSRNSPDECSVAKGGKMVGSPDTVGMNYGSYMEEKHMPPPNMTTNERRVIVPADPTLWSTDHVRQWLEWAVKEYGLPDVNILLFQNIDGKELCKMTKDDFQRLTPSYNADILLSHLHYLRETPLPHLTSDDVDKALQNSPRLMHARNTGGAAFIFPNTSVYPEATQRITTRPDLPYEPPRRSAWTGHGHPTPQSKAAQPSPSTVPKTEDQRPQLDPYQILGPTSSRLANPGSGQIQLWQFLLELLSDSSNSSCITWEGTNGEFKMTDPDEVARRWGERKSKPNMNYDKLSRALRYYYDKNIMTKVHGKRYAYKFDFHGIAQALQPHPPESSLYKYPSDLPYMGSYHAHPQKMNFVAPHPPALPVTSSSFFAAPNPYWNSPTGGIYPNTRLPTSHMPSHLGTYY
# Outline: as §1
# [5] = biological target: ELF1 (Homo sapiens, UniProt P32519 1-619); settings: protein: recombinant; tags: N-terminal GST; dsDNA, one strand shown
# Outline: as §1
# [6] = biological target: T5, EHF (Homo sapiens, UniProt Q9NZC4 1-300); settings: protein: recombinant; tags: N-terminal GST; dsDNA, one strand shown
# T5 sequence: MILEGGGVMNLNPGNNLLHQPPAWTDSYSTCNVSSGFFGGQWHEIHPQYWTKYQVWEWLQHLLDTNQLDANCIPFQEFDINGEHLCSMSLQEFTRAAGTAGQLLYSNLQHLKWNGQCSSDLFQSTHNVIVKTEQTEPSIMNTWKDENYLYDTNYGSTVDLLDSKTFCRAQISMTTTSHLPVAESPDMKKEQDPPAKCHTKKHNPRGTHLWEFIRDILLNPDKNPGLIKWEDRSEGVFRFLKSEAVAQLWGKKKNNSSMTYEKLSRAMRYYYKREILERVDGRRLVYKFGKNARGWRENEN
# Outline: as §1
# [7] = biological target: SPI1 (Homo sapiens, UniProt P17947 1-270); settings: protein: recombinant; tags: N-terminal GST; dsDNA, one strand shown
# Outline: as §1
# [8] = biological target: SPIB (Homo sapiens, UniProt Q01892 1-262); settings: protein: recombinant; tags: N-terminal GST; dsDNA, one strand shown
# Outline: as §1
# [9] = biological target: T6, ELK3 (Homo sapiens, UniProt P41970 1-407); settings: protein: recombinant; tags: N-terminal GST; dsDNA, one strand shown
# T6 sequence: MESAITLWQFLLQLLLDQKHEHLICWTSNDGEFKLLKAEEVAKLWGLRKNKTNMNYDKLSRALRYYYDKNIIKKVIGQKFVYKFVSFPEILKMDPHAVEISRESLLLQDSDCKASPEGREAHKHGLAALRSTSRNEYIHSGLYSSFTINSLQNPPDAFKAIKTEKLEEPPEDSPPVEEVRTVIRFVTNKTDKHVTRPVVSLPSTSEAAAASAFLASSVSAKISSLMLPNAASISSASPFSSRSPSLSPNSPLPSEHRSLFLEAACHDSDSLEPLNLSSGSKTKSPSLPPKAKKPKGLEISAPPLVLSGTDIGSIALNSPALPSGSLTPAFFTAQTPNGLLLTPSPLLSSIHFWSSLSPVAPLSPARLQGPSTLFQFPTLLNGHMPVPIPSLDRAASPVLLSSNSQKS
# Outline: as §1
# [10] = biological target: T7, FEV (Homo sapiens, UniProt Q99581 1-238); settings: protein: recombinant; tags: N-terminal GST; dsDNA, one strand shown
# T7 sequence: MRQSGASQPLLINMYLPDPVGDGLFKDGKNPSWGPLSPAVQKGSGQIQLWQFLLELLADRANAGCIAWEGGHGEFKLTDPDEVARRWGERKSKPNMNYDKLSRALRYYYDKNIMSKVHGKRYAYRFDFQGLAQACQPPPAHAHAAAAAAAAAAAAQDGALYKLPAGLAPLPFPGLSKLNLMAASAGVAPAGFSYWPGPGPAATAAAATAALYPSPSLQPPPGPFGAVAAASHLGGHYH
# Outline: as §1
# [11] = biological target: ETV5 (Homo sapiens, UniProt P41161 1-510); settings: protein: recombinant; tags: N-terminal GST; dsDNA, one strand shown
# Outline: as §1
# [12] = biological target: HSF1 (Homo sapiens, UniProt Q00613 1-529); settings: protein: recombinant; tags: N-terminal GST; chain copies: 3; dsDNA, one strand shown
# Outline: as §1
# [13] = biological target: T8, SPIC (Homo sapiens, UniProt Q8N5J4 1-248); settings: protein: recombinant; tags: N-terminal GST; dsDNA, one strand shown
# T8 sequence: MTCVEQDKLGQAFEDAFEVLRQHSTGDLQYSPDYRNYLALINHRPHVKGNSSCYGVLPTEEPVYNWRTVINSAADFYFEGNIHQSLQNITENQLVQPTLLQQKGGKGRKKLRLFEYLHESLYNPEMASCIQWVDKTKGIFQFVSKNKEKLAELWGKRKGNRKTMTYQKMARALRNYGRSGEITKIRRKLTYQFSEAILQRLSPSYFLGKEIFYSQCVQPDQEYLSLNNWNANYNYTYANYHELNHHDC
# Outline: as §1
# [14] = biological target: ELF4 (Homo sapiens, UniProt Q99607 1-663); settings: protein: recombinant; tags: N-terminal GST; dsDNA, one strand shown
# Outline: as §1
# [15] = biological target: T9, ELK4 (Homo sapiens, UniProt P28324-2 1-405); settings: protein: recombinant; tags: N-terminal GST; dsDNA, one strand shown
# T9 sequence: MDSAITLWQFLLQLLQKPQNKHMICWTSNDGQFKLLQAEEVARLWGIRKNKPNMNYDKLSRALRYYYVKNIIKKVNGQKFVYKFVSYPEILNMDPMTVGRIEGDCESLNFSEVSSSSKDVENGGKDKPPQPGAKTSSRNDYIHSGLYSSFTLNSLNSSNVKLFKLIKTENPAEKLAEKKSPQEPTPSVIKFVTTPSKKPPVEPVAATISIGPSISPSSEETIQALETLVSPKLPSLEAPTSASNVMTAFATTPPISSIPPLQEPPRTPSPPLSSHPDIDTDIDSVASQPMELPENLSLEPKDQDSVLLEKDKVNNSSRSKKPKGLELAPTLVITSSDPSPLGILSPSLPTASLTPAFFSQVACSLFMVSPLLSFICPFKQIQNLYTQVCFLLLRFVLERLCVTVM
# Outline: as §1
# [16] = biological target: T10, ETV2 (Homo sapiens, UniProt O00321 1-342); settings: protein: recombinant; tags: N-terminal GST; dsDNA, one strand shown
# T10 sequence: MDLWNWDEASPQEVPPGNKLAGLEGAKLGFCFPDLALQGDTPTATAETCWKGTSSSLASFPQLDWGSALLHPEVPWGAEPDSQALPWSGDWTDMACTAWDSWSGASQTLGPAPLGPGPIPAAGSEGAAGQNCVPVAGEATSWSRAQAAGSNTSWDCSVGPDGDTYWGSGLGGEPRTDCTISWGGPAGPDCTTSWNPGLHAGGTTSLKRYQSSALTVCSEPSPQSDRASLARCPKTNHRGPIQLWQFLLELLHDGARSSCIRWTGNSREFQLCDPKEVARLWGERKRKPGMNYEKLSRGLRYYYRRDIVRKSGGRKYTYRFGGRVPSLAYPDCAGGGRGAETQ
# Outline: as §1
# [17] = biological target: T11, ELF3 (Homo sapiens, UniProt P78545 1-371); settings: protein: recombinant; tags: N-terminal GST; dsDNA, one strand shown
# T11 sequence: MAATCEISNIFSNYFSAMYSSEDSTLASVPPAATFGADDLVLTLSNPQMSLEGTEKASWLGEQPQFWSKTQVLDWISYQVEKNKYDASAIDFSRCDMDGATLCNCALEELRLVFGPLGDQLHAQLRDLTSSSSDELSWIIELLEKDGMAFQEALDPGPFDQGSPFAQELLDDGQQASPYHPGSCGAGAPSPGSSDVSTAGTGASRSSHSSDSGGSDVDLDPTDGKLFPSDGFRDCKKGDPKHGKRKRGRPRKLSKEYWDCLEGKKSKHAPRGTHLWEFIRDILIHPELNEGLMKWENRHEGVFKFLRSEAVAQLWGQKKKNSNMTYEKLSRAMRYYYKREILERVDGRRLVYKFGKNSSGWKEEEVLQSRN
# Outline: as §1
# [18] = biological target: CRX (Homo sapiens, UniProt O43186 1-299); settings: protein: recombinant; tags: N-terminal GST; dsDNA, one strand shown
# Outline: as §1
# [19] = biological target: ETV1 (Homo sapiens, UniProt P50549 1-477); settings: protein: recombinant; tags: N-terminal GST; dsDNA, one strand shown
# Outline: as §1
# ELF4, sequence (Q99607 whole entry): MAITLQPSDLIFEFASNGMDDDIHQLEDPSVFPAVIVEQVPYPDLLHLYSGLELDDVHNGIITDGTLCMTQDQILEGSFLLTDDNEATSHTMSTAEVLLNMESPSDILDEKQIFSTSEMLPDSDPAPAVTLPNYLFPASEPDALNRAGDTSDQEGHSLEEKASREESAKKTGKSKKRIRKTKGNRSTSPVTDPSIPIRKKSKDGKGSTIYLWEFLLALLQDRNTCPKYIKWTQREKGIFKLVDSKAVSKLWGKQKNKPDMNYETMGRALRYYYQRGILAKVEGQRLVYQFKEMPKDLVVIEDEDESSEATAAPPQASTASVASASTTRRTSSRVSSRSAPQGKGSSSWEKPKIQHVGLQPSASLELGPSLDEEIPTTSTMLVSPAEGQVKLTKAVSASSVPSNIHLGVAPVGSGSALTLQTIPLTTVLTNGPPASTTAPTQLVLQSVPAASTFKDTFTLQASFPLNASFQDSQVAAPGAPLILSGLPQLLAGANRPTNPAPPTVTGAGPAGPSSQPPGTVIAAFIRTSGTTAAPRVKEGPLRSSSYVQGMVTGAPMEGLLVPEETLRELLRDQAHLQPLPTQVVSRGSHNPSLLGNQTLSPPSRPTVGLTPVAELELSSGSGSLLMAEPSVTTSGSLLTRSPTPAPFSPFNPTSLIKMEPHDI
# ELF1, sequence (P32519 whole entry): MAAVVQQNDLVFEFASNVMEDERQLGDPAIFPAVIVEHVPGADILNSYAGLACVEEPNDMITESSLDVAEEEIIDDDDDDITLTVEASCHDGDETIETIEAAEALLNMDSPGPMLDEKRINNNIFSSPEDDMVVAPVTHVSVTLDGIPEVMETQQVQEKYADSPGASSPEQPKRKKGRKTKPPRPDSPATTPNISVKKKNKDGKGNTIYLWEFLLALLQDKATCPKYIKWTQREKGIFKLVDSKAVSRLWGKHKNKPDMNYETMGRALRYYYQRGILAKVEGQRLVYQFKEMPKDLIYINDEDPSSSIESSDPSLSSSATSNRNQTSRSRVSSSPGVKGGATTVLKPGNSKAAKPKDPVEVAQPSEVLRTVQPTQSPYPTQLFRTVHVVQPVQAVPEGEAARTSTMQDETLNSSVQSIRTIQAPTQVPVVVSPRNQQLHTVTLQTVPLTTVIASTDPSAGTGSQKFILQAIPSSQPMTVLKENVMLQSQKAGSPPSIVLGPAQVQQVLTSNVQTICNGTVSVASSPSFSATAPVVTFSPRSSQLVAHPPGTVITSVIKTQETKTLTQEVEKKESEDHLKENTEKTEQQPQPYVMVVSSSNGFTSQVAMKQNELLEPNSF
# CRX, sequence (O43186 whole entry): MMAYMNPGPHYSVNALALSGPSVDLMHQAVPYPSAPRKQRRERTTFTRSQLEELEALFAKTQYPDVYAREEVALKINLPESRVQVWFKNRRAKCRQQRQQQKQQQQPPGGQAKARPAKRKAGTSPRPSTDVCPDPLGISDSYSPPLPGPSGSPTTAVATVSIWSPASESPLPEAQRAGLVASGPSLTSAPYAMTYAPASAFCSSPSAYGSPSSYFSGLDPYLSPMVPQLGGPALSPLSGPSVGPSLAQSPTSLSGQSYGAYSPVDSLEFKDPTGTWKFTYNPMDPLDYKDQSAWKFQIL
# ETV1, sequence (P50549 whole entry): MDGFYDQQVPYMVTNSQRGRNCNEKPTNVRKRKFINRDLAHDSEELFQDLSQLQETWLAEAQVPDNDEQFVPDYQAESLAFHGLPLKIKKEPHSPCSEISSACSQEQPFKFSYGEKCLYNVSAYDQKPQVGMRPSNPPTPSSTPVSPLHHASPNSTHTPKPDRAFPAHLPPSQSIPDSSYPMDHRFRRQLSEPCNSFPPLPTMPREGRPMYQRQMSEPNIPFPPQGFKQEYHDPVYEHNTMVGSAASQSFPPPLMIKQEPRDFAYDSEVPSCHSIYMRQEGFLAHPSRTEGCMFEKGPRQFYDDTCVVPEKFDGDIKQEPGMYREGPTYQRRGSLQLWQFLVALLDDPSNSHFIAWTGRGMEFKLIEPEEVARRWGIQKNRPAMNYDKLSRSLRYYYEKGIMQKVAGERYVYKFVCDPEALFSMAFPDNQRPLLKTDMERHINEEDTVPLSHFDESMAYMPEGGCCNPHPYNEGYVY
# ETV5, sequence (P41161 whole entry): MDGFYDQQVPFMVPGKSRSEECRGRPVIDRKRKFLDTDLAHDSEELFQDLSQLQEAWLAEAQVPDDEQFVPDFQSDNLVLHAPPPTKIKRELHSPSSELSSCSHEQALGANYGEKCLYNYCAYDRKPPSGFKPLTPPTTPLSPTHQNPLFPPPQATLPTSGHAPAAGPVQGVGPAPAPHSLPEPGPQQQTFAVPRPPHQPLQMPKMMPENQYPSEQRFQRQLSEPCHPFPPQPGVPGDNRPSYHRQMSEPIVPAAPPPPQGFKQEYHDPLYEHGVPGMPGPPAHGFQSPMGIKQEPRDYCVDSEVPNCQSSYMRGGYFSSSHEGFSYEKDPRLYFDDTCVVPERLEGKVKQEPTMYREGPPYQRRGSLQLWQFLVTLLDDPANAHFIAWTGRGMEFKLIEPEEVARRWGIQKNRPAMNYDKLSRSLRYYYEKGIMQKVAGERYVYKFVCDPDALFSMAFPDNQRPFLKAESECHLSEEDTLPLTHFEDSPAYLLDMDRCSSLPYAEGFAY
# SPIB, sequence (Q01892 whole entry): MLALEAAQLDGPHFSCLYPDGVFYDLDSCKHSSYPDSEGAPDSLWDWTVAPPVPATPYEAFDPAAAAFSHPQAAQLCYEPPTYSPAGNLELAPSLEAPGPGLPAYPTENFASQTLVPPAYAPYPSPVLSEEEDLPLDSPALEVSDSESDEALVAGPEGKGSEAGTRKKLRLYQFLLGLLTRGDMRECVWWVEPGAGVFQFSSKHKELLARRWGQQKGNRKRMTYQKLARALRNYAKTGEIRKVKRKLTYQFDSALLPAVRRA
# HSF1, sequence (Q00613 whole entry): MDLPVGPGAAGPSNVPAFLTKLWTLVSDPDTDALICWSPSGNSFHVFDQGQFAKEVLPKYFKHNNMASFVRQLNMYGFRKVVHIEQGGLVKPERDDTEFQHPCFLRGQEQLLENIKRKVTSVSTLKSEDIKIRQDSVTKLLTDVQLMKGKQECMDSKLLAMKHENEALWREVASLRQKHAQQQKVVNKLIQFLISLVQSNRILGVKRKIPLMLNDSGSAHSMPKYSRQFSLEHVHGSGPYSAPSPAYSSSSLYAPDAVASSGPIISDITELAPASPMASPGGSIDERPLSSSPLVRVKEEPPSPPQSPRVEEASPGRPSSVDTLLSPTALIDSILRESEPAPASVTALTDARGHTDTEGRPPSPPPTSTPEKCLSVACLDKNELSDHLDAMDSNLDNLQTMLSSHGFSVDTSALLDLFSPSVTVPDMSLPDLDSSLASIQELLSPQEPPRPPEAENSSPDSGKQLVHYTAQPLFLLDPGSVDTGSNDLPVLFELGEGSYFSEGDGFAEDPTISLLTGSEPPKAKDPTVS
sequence,measurement,setting,value
TGTAAA,binding signal,[1],"1.22 fold enrichment (6-mer frequency, TF over GST control)"
same,binding signal,[2],"1.06 fold enrichment (6-mer frequency, TF over GST control)"
same,binding signal,[3],"1.08 fold enrichment (6-mer frequency, TF over GST control)"
same,binding signal,[4],"1.15 fold enrichment (6-mer frequency, TF over GST control)"
same,binding signal,[5],"1.14 fold enrichment (6-mer frequency, TF over GST control)"
same,binding signal,[6],"1.13 fold enrichment (6-mer frequency, TF over GST control)"
same,binding signal,[7],"1.26 fold enrichment (6-mer frequency, TF over GST control)"
same,binding signal,[8],"1.2 fold enrichment (6-mer frequency, TF over GST control)"
same,binding signal,[9],"1.09 fold enrichment (6-mer frequency, TF over GST control)"
same,binding signal,[10],"1.08 fold enrichment (6-mer frequency, TF over GST control)"
same,binding signal,[11],"1.16 fold enrichment (6-mer frequency, TF over GST control)"
same,binding signal,[12],"1.2 fold enrichment (6-mer frequency, TF over GST control)"
same,binding signal,[13],"1.24 fold enrichment (6-mer frequency, TF over GST control)"
same,binding signal,[14],"1.13 fold enrichment (6-mer frequency, TF over GST control)"
same,binding signal,[15],"1.1 fold enrichment (6-mer frequency, TF over GST control)"
same,binding signal,[16],"1.16 fold enrichment (6-mer frequency, TF over GST control)"
same,binding signal,[17],"1.23 fold enrichment (6-mer frequency, TF over GST control)"
same,binding signal,[18],"1.2 fold enrichment (6-mer frequency, TF over GST control)"
same,binding signal,[19],"1.14 fold enrichment (6-mer frequency, TF over GST control)"
